Assay results taken from the supplement of paper PMC11732987, “Enantioselective OTUD7B fragment discovery through chemoproteomics screening and high-throughput optimisation” (Communications Chemistry, 2025).

Key:
Experiment in all cases: log2 ratio of Biotin-Ahx-Ub-VS probe labelling (fragment/DMSO); higher = less target engagement (more negative = stronger competition), active = hit call of the paper (q ≤ 0.05, log2 ratio ≤ -1)
Conditions in all cases: compound concentration: 200 uM; treatment time: 3 h
[1] = molecular target: T1, USP42 (UniProt Q9H9J4)
T1 sequence (whole entry): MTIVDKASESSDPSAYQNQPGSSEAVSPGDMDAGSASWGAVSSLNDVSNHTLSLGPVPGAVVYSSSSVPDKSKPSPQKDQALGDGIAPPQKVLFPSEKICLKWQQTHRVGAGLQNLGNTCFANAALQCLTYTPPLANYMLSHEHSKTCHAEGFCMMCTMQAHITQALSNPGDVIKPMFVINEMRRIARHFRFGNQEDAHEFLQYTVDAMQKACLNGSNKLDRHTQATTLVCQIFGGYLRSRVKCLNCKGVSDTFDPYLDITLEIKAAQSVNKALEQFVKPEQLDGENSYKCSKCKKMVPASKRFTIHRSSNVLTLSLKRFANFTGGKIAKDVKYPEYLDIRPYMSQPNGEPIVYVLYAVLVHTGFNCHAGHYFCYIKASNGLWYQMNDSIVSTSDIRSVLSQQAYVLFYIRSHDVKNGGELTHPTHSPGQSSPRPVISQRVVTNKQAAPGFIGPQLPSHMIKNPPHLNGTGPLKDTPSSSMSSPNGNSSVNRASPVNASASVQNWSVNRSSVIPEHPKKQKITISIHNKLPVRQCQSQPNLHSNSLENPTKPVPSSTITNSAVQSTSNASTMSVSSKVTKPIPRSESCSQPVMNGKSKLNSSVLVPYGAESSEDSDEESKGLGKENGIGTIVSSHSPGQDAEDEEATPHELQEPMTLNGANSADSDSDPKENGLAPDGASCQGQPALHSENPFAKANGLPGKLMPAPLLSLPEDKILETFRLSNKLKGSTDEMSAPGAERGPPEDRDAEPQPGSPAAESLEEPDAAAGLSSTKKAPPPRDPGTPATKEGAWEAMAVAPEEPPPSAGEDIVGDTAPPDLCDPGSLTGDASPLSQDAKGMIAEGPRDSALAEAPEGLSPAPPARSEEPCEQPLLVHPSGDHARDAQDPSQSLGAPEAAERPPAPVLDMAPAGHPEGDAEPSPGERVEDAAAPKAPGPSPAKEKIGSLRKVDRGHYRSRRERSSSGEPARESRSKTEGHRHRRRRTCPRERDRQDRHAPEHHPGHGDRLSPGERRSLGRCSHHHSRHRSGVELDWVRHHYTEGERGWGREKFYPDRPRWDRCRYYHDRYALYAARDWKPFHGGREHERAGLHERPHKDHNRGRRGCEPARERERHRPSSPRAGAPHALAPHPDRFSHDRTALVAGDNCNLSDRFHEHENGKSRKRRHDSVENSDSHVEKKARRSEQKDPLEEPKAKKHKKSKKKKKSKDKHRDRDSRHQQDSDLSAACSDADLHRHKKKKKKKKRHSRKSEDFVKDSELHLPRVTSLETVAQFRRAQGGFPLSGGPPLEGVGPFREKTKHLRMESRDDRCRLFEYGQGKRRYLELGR
Procedure, shortened: (§1)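 Labelled DUBs from HEK293T lysate were NeutrAvidin-enriched, digested with LysC and trypsin, and run by diaPASEF LC-MS/MS. Before that, each 495 µg sample in Tris/CHAPS/IGEPAL buffer with protease inhibitors was treated in triplicate with fragment at 200 µM or vehicle for 3 h, then with Biotin-Ahx-Ub-VS at 0.5 µM final for 1 h. Values are average log2 ratios of fragment over vehicle by unpaired t-test, based on global-median-normalised Spectronaut label-free quantities from proteins with ≥2 unique peptides.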

[2] = molecular target: USP46 (UniProt P62068)
Procedure, shortened: as §1

[3] = molecular target: T2, USP47 (UniProt Q96K76)
T2 sequence (whole entry): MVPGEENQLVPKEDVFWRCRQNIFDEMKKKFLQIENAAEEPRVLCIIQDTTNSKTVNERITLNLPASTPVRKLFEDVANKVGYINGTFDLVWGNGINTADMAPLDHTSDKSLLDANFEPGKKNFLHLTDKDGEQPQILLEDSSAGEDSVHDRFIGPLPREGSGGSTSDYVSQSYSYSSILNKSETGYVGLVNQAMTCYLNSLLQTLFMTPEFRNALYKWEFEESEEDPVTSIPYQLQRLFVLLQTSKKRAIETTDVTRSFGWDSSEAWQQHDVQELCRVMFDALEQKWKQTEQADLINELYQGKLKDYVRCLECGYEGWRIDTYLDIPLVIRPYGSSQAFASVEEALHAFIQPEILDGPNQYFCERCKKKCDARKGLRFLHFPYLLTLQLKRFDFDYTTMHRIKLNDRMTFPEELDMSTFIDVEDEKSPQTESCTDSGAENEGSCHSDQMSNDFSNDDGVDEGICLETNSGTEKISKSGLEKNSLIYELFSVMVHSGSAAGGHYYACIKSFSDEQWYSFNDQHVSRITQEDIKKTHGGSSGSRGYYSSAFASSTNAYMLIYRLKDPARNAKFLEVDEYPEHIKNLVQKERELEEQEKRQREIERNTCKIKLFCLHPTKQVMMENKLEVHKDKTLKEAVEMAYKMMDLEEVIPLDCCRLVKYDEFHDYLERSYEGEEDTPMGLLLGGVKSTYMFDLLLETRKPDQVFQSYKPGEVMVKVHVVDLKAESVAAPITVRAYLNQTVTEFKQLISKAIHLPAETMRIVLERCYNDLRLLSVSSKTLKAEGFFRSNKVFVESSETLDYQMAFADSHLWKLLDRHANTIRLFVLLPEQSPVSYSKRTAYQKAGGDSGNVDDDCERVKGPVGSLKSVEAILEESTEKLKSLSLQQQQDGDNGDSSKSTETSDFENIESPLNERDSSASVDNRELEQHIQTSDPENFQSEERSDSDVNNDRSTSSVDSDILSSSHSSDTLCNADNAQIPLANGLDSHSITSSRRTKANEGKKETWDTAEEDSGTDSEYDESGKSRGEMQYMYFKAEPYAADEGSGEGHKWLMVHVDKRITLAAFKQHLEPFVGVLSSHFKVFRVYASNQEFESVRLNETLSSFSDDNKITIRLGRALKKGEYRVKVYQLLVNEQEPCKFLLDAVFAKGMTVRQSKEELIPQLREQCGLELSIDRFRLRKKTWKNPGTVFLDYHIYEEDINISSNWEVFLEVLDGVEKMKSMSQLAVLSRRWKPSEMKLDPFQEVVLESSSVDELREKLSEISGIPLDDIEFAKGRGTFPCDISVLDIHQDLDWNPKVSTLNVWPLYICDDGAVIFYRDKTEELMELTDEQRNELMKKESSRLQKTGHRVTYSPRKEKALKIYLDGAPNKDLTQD
Procedure, shortened: as §1

[4] = molecular target: T3, USP48 (UniProt Q86UV5)
T3 sequence (whole entry): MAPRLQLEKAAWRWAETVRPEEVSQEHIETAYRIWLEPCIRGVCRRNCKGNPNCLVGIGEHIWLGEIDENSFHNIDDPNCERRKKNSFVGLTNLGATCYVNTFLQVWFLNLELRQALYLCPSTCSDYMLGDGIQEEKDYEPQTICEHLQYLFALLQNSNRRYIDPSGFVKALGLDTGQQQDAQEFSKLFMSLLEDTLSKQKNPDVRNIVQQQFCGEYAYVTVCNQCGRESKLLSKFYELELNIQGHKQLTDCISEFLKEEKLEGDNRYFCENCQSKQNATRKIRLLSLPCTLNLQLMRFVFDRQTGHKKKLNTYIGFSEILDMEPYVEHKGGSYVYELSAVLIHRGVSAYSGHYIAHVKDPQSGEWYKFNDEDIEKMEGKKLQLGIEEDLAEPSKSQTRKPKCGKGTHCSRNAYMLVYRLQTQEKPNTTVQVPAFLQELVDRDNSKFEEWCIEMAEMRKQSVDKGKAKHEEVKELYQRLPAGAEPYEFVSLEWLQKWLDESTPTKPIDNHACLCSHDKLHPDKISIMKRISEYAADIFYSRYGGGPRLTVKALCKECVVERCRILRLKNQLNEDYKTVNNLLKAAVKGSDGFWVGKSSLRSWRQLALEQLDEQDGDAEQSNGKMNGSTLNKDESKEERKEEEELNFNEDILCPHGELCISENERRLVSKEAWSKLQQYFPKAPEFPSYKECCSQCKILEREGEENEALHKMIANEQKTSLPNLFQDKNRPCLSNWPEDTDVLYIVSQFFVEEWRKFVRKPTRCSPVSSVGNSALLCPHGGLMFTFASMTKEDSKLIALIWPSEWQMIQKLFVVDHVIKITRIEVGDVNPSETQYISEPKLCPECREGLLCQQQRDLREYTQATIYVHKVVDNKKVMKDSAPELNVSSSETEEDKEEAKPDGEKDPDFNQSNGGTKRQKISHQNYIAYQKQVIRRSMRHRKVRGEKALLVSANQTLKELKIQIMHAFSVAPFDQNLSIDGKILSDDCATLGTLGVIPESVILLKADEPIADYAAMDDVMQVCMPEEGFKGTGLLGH
Procedure, shortened: as §1

[5] = molecular target: T4, USP5 (UniProt P45974)
T4 sequence (whole entry): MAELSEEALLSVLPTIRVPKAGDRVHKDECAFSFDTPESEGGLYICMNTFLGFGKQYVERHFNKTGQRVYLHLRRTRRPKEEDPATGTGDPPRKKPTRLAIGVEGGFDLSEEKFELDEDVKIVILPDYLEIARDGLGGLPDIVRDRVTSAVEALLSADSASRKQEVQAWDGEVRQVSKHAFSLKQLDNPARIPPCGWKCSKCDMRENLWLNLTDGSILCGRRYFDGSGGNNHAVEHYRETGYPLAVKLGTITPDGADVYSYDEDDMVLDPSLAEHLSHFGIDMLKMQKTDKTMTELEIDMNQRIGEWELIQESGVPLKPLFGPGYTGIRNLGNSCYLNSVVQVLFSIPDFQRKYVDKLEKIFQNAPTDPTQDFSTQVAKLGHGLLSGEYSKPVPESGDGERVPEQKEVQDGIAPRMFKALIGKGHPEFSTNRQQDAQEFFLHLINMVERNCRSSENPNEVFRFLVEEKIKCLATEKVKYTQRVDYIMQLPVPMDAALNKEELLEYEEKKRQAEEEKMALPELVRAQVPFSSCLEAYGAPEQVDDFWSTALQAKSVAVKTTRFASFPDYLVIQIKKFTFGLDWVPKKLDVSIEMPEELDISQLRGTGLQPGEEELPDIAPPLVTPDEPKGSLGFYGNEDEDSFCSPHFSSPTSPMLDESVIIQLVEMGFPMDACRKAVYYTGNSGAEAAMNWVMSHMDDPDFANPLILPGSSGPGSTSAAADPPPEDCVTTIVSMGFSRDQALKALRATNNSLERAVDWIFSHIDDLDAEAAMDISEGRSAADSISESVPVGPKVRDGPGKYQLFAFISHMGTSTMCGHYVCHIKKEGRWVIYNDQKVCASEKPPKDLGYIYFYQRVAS
Procedure, shortened: as §1

[6] = molecular target: USP54 (UniProt Q70EL1)
Procedure, shortened: as §1

[7] = molecular target: USP7 (UniProt Q93009)
Procedure, shortened: as §1

[8] = molecular target: T5, USP8 (UniProt P40818)
T5 sequence (whole entry): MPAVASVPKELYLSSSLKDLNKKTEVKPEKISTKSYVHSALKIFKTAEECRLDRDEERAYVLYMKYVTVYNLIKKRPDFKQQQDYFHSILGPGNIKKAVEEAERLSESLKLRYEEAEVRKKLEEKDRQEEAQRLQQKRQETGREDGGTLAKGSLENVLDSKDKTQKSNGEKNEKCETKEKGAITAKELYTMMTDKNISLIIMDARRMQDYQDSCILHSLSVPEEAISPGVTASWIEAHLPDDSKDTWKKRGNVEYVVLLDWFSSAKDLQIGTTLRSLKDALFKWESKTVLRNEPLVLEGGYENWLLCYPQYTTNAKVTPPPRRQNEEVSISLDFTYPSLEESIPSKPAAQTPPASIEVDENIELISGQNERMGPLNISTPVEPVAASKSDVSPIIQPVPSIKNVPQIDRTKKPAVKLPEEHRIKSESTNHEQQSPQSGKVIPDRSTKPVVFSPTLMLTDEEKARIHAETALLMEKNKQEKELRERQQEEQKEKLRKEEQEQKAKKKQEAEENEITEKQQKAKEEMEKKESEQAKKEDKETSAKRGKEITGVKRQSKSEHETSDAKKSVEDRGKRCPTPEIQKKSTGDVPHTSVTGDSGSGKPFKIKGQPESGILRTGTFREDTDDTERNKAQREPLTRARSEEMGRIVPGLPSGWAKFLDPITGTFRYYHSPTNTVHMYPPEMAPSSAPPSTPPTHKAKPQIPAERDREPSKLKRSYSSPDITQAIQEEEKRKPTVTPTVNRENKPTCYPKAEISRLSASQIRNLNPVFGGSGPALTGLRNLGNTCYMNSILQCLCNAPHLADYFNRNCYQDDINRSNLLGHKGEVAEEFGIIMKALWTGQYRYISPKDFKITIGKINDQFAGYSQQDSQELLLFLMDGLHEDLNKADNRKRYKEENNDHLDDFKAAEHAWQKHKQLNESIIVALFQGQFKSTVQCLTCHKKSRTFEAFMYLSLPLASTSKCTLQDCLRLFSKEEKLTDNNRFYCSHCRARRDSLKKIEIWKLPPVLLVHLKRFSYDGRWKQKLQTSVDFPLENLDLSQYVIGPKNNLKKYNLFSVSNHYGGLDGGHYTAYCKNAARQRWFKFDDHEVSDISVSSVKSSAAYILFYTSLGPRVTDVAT
Procedure, shortened: as §1

Measured: log2 ratio of Biotin-Ahx-Ub-VS probe labelling

USP7, sequence (Q93009 whole entry, looked up): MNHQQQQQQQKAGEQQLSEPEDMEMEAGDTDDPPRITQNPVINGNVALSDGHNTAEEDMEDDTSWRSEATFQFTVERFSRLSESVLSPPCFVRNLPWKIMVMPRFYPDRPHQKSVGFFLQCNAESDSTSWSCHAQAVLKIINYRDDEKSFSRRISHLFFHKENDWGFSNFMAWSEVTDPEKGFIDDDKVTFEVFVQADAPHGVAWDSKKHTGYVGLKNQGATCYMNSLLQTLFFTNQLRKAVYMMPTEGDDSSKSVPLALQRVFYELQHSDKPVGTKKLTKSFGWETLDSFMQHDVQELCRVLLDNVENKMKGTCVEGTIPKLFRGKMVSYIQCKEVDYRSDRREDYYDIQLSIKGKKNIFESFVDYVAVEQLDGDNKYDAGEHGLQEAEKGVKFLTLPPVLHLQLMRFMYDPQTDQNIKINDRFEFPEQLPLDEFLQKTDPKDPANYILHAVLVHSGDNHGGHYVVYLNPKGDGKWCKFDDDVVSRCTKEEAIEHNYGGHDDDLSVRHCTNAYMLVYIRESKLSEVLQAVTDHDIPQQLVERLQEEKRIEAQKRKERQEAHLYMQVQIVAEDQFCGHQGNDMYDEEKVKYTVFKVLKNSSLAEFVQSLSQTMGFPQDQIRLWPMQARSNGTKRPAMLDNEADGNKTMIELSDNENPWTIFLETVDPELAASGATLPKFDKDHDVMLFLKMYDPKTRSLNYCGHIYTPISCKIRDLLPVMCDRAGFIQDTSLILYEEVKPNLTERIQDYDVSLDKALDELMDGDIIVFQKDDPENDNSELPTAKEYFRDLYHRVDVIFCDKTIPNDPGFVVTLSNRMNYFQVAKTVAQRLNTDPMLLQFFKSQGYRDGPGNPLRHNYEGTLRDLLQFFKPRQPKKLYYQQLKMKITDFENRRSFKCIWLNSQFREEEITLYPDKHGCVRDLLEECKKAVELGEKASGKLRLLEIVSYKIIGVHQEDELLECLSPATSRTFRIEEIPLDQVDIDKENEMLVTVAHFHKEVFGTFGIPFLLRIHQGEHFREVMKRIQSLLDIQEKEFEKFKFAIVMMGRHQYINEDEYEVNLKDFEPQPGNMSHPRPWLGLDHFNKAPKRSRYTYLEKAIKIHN
USP54, sequence (Q70EL1 whole entry): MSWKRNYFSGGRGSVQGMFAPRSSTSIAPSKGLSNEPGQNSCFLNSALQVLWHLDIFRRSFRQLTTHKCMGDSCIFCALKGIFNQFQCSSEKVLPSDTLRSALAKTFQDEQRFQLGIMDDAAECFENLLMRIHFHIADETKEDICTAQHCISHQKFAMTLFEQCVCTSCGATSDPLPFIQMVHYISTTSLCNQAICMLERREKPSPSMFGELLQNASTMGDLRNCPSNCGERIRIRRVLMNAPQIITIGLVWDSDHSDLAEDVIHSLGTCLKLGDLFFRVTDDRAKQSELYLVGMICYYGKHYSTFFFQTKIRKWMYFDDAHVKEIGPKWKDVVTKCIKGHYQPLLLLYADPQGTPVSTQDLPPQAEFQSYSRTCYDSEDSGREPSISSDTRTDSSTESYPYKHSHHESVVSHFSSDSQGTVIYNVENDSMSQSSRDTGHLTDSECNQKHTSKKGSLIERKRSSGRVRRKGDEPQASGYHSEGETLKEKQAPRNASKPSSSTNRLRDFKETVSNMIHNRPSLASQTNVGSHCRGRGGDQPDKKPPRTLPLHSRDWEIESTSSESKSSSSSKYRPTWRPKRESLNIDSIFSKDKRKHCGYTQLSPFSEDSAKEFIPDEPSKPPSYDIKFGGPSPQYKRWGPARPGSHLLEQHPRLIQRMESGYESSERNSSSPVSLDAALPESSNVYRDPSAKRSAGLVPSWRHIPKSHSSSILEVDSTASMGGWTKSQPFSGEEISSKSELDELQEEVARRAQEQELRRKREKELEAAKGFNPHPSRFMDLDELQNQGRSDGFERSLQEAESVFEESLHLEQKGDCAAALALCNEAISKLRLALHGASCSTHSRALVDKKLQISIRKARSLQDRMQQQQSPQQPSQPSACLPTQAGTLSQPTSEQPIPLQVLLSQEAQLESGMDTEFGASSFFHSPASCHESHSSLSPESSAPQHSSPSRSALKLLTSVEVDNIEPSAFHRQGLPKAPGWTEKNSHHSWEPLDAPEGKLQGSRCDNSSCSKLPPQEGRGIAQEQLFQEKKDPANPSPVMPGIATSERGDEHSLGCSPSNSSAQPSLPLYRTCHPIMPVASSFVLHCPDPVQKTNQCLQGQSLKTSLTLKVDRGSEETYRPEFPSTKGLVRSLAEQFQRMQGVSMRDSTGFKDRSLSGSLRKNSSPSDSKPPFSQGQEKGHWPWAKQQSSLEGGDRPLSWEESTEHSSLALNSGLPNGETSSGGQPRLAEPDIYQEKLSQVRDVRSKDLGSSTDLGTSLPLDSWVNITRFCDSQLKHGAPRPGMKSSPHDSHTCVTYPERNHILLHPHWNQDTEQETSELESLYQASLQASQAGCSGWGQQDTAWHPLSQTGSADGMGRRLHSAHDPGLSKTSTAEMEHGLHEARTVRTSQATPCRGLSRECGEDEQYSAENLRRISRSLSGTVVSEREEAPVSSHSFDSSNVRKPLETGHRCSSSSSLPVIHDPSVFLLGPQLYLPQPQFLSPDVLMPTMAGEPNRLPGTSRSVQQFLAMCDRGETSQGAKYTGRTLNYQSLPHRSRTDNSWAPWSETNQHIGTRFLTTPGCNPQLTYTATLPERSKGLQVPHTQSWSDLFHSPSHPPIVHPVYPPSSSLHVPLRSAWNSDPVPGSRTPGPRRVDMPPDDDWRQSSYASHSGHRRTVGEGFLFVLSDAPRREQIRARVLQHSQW
USP46, sequence (P62068 whole entry): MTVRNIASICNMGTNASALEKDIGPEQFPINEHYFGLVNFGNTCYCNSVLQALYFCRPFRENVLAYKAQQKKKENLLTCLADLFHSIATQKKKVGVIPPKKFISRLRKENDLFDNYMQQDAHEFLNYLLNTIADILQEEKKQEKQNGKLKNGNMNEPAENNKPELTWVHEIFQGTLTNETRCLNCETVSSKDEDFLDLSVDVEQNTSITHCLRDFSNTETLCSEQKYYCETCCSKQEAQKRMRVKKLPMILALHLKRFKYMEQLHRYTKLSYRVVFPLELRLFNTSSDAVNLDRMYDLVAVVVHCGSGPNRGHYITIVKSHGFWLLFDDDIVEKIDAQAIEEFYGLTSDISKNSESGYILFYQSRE

Cc1cccc(C(CNC(=O)CCl)N2CCOCC2)c1.Cl (stereo not drawn)
inactive: [1] -0.208 | [2] 0.086 | [3] 0.268 | [4] -0.106 | [5] -0.22 | [6] -0.0536 | [7] -0.244 | [8] -0.417
